The source made the active and inactive calls. The calls were made as follows: active = hit-call score of the fitted dose curve at least 0.9, where 1 is the maximum; inactive = score below 0.9.
These compounds were tested on BCL2L11 (gene 10018) (assay: LTEA_HepaRG_BCL2L11: Life Technologies and Expression Analysis (LTEA) Assay for Bcl-2 (BCL2L11) gene using HepaRG (AID 2283473)). Conditions: mRNA level, 48 h; actives raise or lower the signal.
Description: LTEA_HepaRG is a cell based, multiplexed-readout assay that uses HepaRG, a human liver cell line, with measurements taken at 48 hours after chemical dosing on a 96-well plate.LTEA_HepaRG_BCL2L11 is one of 102 assay component(s) measured in the LTEA HepaRG cell culture assay. It is a marker of Cell proliferation, survival, death.Data from the assay component LTEA_HepaRG_BCL2L11 was analyzed into 1 endpoint. This assay endpoint, LTEA_HepaRG_BCL2L11, was analyzed with bidirectional fitting relative to DMSO as the negative control and baseline of activity. Using a type of inducible reporter, measures of mRNA induction for gain or loss-of-signal activity can be used to understand regulation of transcription factor activity. To generalize the intended target to other relatable targets, this assay endpoint is annotated to the cell cycle intended target family, where the subfamily is Cell proliferation, survival, death.
A total of 1060 chemcials from the ToxCast library were tested in eight-point concentration-response experiments. Cell culture and cytotoxicity assays were conducted at Thermo Fisher Scientific's Custom Services facility (Madison, WI). A single lot of human HepaRG cells (Thermo Fisher Scientific, Frederick, MD) was used for the cell culture experiments. 96-well format collagen type I coated plates of human HepaRG cells were prepared using established methods. Briefly, cryopreserved HepaRG cells were thawed, plated at a density of approximately 100,000 cells/well in HepaRG Thaw, Plate, and General Purpose media (HPRG770, Thermo Fisher Scientific), and incubated for 48 hours. 0.5% DMSO was selected as vehicle control to balance the requisite need of DMSO in HepaRG cultures to maintain differentiation (for example, baseline metabolism, proportions of hepatocytes vs. cholangiocytes), while enabling further hepatic receptor pathway activation (for example, PXR and CAR) in response to chemical exposure. 48 hours after plating, the culture medium was replaced with HepaRG Serum-Free Incudtion Media. Cells were exposed to each test chemical in duplicate and maintained in CO2 incubators for another 48 hours. Chemical plates were thawed to room temperature and 200x concentrations of treatment groups were prepared. 8-point conentration-reponse curves were made with the highest exposure at 100 uM, followed by half-log dilutions, all in 0.5% DMSO. Each test plate contained variouse controls, induction positive controls (1mM phenobarbital), cytotoxicity positive controls ([…] aflatoxin B1), vehicle controls (0.5% DMSO), and total lysis controls (0.5% DMSO). Cell morphology images were taken using an Essen IncuCyte FLR automated microscope, with six 96-well plates imaged in about 24 minutes. Images were captured and exported and JPEG files. Spent culture media was transfered to black-well plates for the LDH assay, and remaining media was sorted at -80 C for later use. Cells were treated with RLT buffer and frozen until shipped for gene expression analysis. Total RNA was isolated from the cell suspension in 75 uL of Buffer RLT (Qiagen, Germantown, MD 20874) by Quintiles/Expression Analysis (Durham, NC) using a custom isolation procedure. Total RNA from each plate well was transferred to a preamplification plate. Fluidigm's 96.96 Dynamic ArrayTM (Fluidigm, Amsterdam, the Netherlands) technology was used for gene expression analyses by quantitative reverse transcription polymerase chain reaction (qRT-PCR, performed by Quintiles/Expression Analysis, Durham, NC)89. Standard TaqManTM Assays (Applied Biosystems/ThermoFisher Scientific, Foster City, CA) were used to assess the expression of 93 genes selected based on their selectivity and sensitivity to important hepatic receptors known to be modulated by environmental chemicals; importance in human hepatocyte functionality; and hepatotoxicity. […]

Compound | outcome | AC50
N#Cc1ccc(N(CC(N)=O)CC(F)(F)F)cc1C(F)(F)F | inactive | –
ClC1=C(Cl)[C@]2(Cl)[C@@H]3[C@@H](Cl)[C@H]4O[C@H]4[C@@H]3C1(Cl)C2(Cl)Cl | inactive | –
CCCCCCCCOC(=O)c1ccccc1C(=O)OCCCCCCCC | inactive | –
C1CC2OC2CC1C1CO1 (stereo not given) | inactive | –
C=CC(N)=O | inactive | –
ClC1=C(Cl)[C@]2(Cl)[C@@H]3[C@H]4C[C@H]([C@@H]5O[C@H]45)[C@@H]3[C@@]1(Cl)C2(Cl)Cl | inactive | –
COc1ccc(O)c(C(C)(C)C)c1 | inactive | –
CO/C=C(/C(=O)OC)c1ccccc1COc1cccc(C(F)(F)F)n1 | – | 6.53 µM (active)
O=C(O)C(F)(F)C(F)(F)C(F)(F)C(F)(F)C(F)(F)C(F)(F)C(F)(F)C(F)(F)C(F)(F)F | – | 12.1 µM (active)
CCOCCOC(C)=O | inactive | –
CCCCCCCCCc1ccc(O)cc1 | inactive | –
c1cc2ccc3cccc4ccc(c1)c2c34 | inactive | –
CC1=C2C[C@H]3[C@@H](CC=C4C[C@@H](O)CC[C@@]43C)[C@@H]2CC[C@]12O[C@@H]1C[C@H](C)CN[C@H]1[C@H]2C | inactive | –
Clc1ccc(Cl)cc1 | inactive | –
CCNc1nc(NC(C)C)nc(SC)n1 | inactive | –
Cc1cc(-c2ccc(N)c(C)c2)ccc1N | inactive | –
CC(c1ccc(O)cc1)(c1ccc(O)cc1)c1ccc(O)cc1 | – | 82.2 µM (active)
CCC(C)c1cc([N+](=O)[O-])cc([N+](=O)[O-])c1O (stereo not given) | – | 1.39 µM (active)
Cc1cc2c3c(c1)C(c1ccccc1)=N[C@@H](NC(=O)c1ccncc1)C(=O)N3CC2 | inactive | –
Cc1ccccc1CO[C@@H]1C[C@@]2(C(C)C)CC[C@]1(C)O2 | inactive | –

Compound | outcome | AC50
CCC(C)(CC)c1cc(NC(=O)c2c(OC)cccc2OC)on1 | inactive | –
ClC(Cl)=C(c1ccc(Cl)cc1)c1ccc(Cl)cc1 | inactive | –
Cc1ccccc1O | inactive | –
Oc1ccc(Cl)cc1Cl | inactive | –
CCCCCCOC(=O)c1ccccc1C(=O)OCCCCCC | inactive | –
CCSC(=O)N(CC)C1CCCCC1 | inactive | –
CCOC(=O)C(O)(c1ccc(Cl)cc1)c1ccc(Cl)cc1 | inactive | –
CCC(C)(c1ccc(O)cc1)c1ccc(O)cc1 | inactive | –
O=S(=O)(O)C(F)(F)C(F)(F)C(F)(F)C(F)(F)C(F)(F)C(F)(F)F | inactive | –
C[C@]12CCC(=O)C=C1CC[C@@H]1[C@@H]2CC[C@]2(C)C(=O)CC[C@@H]12 | inactive | –
CC#Cc1cc(C)nc(Nc2ccccc2)n1 | – | 13 µM (active)
Cc1ccccc1[N+](=O)[O-] | inactive | –
O=NN(c1ccccc1)c1ccccc1 | – | 50 µM (active)
O=C(O)C(F)(F)C(F)(F)C(F)(F)C(F)(F)C(F)(F)F | inactive | –
Oc1c(Cl)c(Cl)c(Cl)c(Cl)c1Cl | – | 6.24 µM (active)
Cc1ccc(O)c(C)c1 | inactive | –
ClC1=C(Cl)[C@]2(Cl)[C@@H]3[C@@H]4C[C@@H]([C@H]5O[C@@H]45)[C@@H]3[C@@]1(Cl)C2(Cl)Cl | inactive | –
CN(C)c1nc(=O)n(C2CCCCC2)c(=O)n1C | inactive | –
O=S(=O)(O)C(F)(F)C(F)(F)C(F)(F)C(F)(F)F | inactive | –
Cc1cccc(C)c1N | inactive | –

Source: PubChem BioAssay (EPA / NIEHS)
